# Results published in ChEMBL document CHEMBL3433997, “St. Jude Leishmania screening dataset” (2016).
# Target: Solute carrier family 2, facilitated glucose transporter member 1 (Homo sapiens) (UniProt P11166)
# Experiment: ST_JUDE_LEISH: Cytotoxicity at 2uM final concentration against transgenic Leishmania Mexicana promastigotes LmGLUT1 that are glucose transport deficient and complemented with the human glucose transporter GLUT1. Activity is measured by DNA content using SYBR green in vitro
# Assay type: functional
# Chain of Solute carrier family 2, facilitated glucose transporter member 1 (Homo sapiens) (P11166 whole entry): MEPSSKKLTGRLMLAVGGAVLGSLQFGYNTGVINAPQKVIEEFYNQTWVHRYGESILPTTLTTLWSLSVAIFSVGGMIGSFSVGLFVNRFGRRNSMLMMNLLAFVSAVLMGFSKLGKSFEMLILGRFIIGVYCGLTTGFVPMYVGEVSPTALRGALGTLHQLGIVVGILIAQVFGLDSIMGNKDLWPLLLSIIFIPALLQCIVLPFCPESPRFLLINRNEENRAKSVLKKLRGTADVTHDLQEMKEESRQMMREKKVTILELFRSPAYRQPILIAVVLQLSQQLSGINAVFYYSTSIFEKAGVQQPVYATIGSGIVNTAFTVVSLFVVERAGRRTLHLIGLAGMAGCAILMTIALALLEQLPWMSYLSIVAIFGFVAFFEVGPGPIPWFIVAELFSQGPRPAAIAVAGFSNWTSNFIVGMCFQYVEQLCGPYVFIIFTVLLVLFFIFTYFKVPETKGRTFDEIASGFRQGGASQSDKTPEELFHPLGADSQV
row,Structure (SMILES),inhibition [%]
1,Cc1cc(=NN=Cc2cccc(F)c2)c2ccc(F)cc2[nH]1,10.5
2,COc1cc2c(cc1C(F)(F)F)N(C(=O)Nc1cc(-c3ccncc3)cc(-c3cccnc3)c1)CC2,3.84
3,Cc1cc(F)ccc1-c1nc(NCCCNCCc2ccccc2)nc2c1ccc(=O)n2-c1c(F)cccc1F,0.55
4,Cc1cc(Nc2ccccc2)nc(Nc2ccccc2)n1,9.14
5,Cc1ccc(Nc2nc(C)cc(NC3CC3)n2)cc1,8.73
6,Cn1cnc2c(SCc3ccccc3OCc3ccccc3)ncnc21,6.91
7,COc1ccc2ncc(F)c(CCN3CCC(CNCc4cccc5c4OCO5)CC3)c2n1,2.01
8,CCC(C)CNC(=O)CN1CN(c2ccccc2)C2(CCN(C(=O)c3ccc(Br)cc3)CC2)C1=O (configuration not stated),0.35
9,CC(Sc1nc(-c2ccccc2)c(-c2ccccc2)o1)C(=O)NC1CC1 (configuration not stated),-2
10,CC(C)N1CCC(Oc2ccc(CN3CCN(C(c4ccccc4)c4ccc(Cl)cc4)CC3)cc2)CC1 (configuration not stated),6.88
11,Cc1[nH]c(C)c(-c2ccc(OCc3ccc(F)cc3)cc2)c(=O)c1Br,0.17
12,Cc1cccnc1CNc1nccc2c(C)c(C)[nH]c12,2.2
13,CC(=O)NCCNc1nccc(N2CCc3ncnc(Nc4ccc(OCc5ccccn5)c(Cl)c4)c3C2)n1,0.91
14,CC1CNC(c2ccc(NC(=O)Nc3ccc(C4=NC(C)CN4)cc3)cc2)=N1 (configuration not stated),4.6
15,COc1ccc2c(=O)c(I)c(C)[nH]c2c1,-1.2
16,CC(=O)Nc1ncc(C(=O)Nc2ccc(-c3cccc(-c4nc5cc(F)ccc5[nH]4)c3)cc2)s1,6.62
17,CCc1ccc(NC(=O)c2ccc(CN3CCCN(CC4CCCCC4)CC3)cc2)cc1,7.57
